{"source": "PubChem BioAssay AID1063", "about": "(University of Pittsburgh Molecular Library Screening Center, 2008)", "note": "Screen size: about 200,000 compounds; about 18,000 (9%) were called active. No stated cut-off is given here; in the data, active means inhibition above about 50%; inactive means the rest. Many of the other results were omitted from the sample, so actives are more common in it than they were.", "data": [{"assay": "Leishmania major promastigote growth inhibition, primary screen (AID 1063);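 further: promastigotes grown with compound for 44 hours at 28 °C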", "settings": "Leishmania major promastigotes, resazurin fluorescence viability; at 10 µM; stronger effect = higher value", "values": [{"compound": "CCOC(=O)CN(Cc1ccc(OC)c(OC)c1)S(=O)(=O)c1ccc(OC)cc1", "inhibition": "0.46% (inactive)"}, {"compound": "CCOC(=O)Cc1ncccc1C(=O)Nc1ccc(OC)cc1", "inhibition": "-2.87% (inactive)"}, {"compound": "CCCCS(=O)c1snnc1C", "note": "(stereo unspecified)", "inhibition": "-4.06% (inactive)"}, {"compound": "O=C(O)CCC(=O)N(Cc1ccco1)c1nc(-c2ccccc2)cs1", "inhibition": "-11.4% (inactive)"}, {"compound": "CC1(C)C2CC=C(/C=N/NC(=O)C3CC3)C1C2", "note": "(stereo unspecified)", "inhibition": "99.3% (active)"}, {"compound": "CCC(CC)C(=O)Nc1ccc(S(=O)(=O)Nc2nccs2)cc1", "inhibition": "6.97% (inactive)"}, {"compound": "CCOC(=O)c1sc(/N=C/C2=C(O)CC(C)(C)CC2=O)c(C(=O)OCC)c1C", "inhibition": "-3.8% (inactive)"}, {"compound": "O=C(NNC(=O)C1CCN(c2ncccn2)CC1)c1ccccc1", "inhibition": "-7.74% (inactive)"}, {"compound": "COc1ccc(NC(=S)Nc2ccccc2Cl)cn1", "inhibition": "6.52% (inactive)"}, {"compound": "COc1cc2c(cc1OC)C(c1ccc(C)o1)CC(=O)N2", "note": "(stereo unspecified)", "inhibition": "-5.73% (inactive)"}, {"compound": "C/C(=N/NC(=O)c1ccc(NC(=O)c2ccc(F)cc2)cc1)c1ccccc1", "inhibition": "-6.46% (inactive)"}, {"compound": "O=[N+]([O-])c1ccccc1OCCCCN1CCCCC1", "inhibition": "82.4% (active)"}, {"compound": "CC1CC2=C(CC1/C=N/NC(N)=S)C(C)(C)CCC2", "note": "(stereo unspecified)", "inhibition": "100% (active)"}, {"compound": "O=C(COC(=O)/C=C/c1cccc(Cl)c1)NCCc1ccccc1", "inhibition": "53.4% (active)"}, {"compound": "Cc1cccc(NC(=O)CN2C(=O)c3ccccc3C2=O)c1C", "inhibition": "-7.46% (inactive)"}, {"compound": "CC(C)(C)C(=O)N(Cc1ccccc1)c1ccccn1", "inhibition": "-4.68% (inactive)"}, {"compound": "COc1ccc(NC(=O)/C(C#N)=C\\c2cc(OC)c(OCc3ccc(C(=O)O)cc3)cc2Br)cc1", "inhibition": "4.82% (inactive)"}, {"compound": "Cc1nc(N2CCC(C)CC2)c2c(C)c(C(=O)Nc3cc(F)ccc3C)sc2n1", "inhibition": "72.2% (active)"}, {"compound": "COc1ccc(C/C(C)=N/NC(=O)c2ccncc2)cc1", "inhibition": "-6.69% (inactive)"}, {"compound": "COc1ccc(N2C(=O)C(CC(=O)Nc3ccccc3)N(Cc3ccc(OC)c(OC)c3)C2=O)cc1", "note": "(stereo unspecified)", "inhibition": "-5.05% (inactive)"}, {"compound": "Cc1ccc2c(c1)C(O)(CC(=O)c1cccc(-n3cccc3)c1)C(=O)N2", "note": "(stereo unspecified)", "inhibition": "0.06% (inactive)"}, {"compound": "CNC(=S)N/N=C/c1ccc(N2CCOCC2)s1", "inhibition": "90.2% (active)"}, {"compound": "Cc1ccc(S(=O)(=O)NCCSc2ccccc2)cc1[N+](=O)[O-]", "inhibition": "-8.64% (inactive)"}, {"compound": "CCCCNCc1ccc(SC)cc1", "inhibition": "76.3% (active)"}, {"compound": "COc1ccccc1CC(=O)Nc1ccc([N+](=O)[O-])cc1OC", "inhibition": "-0.93% (inactive)"}, {"compound": "O=C(/C=C/c1ccc(N2CCOCC2)cc1)c1ccccc1", "inhibition": "13.2% (inactive)"}, {"compound": "CCC(C)NC(=O)/C=C/c1ccc(S(=O)(=O)NCc2ccco2)cc1", "note": "(stereo unspecified)", "inhibition": "9.36% (inactive)"}, {"compound": "Cc1ccc(C(=O)c2ccc(N3CCN(C)CC3)c([N+](=O)[O-])c2)cc1", "inhibition": "12.3% (inactive)"}, {"compound": "O=C(/C(=C/c1cccc(Cl)c1)c1nc2ccccc2[nH]1)c1ccccc1", "inhibition": "101% (active)"}, {"compound": "COC(=O)c1ccc(NC(=O)c2cc(Cl)ccc2OC)cc1", "inhibition": "-3.49% (inactive)"}, {"compound": "Cc1c(Cl)c([N+](=O)[O-])nn1CC(=O)NCC1CCCO1", "note": "(stereo unspecified)", "inhibition": "-3.45% (inactive)"}, {"compound": "C=C(C)COc1ccc(-c2n[nH]c(C)c2-c2ccccc2OC)c(O)c1", "inhibition": "-7.88% (inactive)"}, {"compound": "O=C1c2oc3ccc(Br)cc3c(=O)c2C(c2cccc(F)c2)N1CCO", "note": "(stereo unspecified)", "inhibition": "-1.54% (inactive)"}, {"compound": "O=C(CSc1nc(C2CC2)nc2ccccc12)Nc1ccc2c(c1)OCCO2", "inhibition": "6.82% (inactive)"}, {"compound": "O=C(Cc1ccccc1)NNC(=O)C1CCN(c2ncccn2)CC1", "inhibition": "-9.12% (inactive)"}, {"compound": "CCN(C(=O)CSc1nc2ccccc2n1CC)C1CCS(=O)(=O)C1", "note": "(stereo unspecified)", "inhibition": "-3.23% (inactive)"}, {"compound": "O=C(c1cccnc1)N(c1cc2sc(=O)oc2c2ccccc12)S(=O)(=O)c1ccccc1", "inhibition": "99.2% (active)"}, {"compound": "Cn1nc(-c2ccccc2)c(-c2nc(-c3ccc(Cl)cc3)no2)c1Cl", "inhibition": "-4.1% (inactive)"}, {"compound": "O=S(=O)(Nc1cc(S(=O)(=O)N2CCOCC2)ccc1N1CCCC1)c1cccs1", "inhibition": "-3.24% (inactive)"}, {"compound": "CC(C)OC(=O)CN1CCN(c2ccc(Cl)cc2)CC1", "inhibition": "-1.87% (inactive)"}, {"compound": "CCOC(=O)N1CCN(C(=O)c2nn(-c3ccc(C)cc3)c(=O)c3c2c2ccccc2n3C)CC1", "inhibition": "-5.83% (inactive)"}, {"compound": "C=CCn1c(CCNC(=O)c2ccccc2F)nnc1SCC(=O)Nc1ccc(OC)cc1", "inhibition": "3.89% (inactive)"}, {"compound": "COc1cc2[nH]c(=O)n(CCC(=O)NC3CCN(Cc4ccccc4)CC3)c(=O)c2cc1OC", "inhibition": "-1.95% (inactive)"}, {"compound": "CCOC(=O)c1ccc(NC(=S)Nc2cc(C)cc(C)n2)cc1", "inhibition": "5.79% (inactive)"}, {"compound": "Clc1cccc(CN2COc3c(cc(Cl)c4cccnc34)C2)c1", "inhibition": "101% (active)"}, {"compound": "COc1cc(NC(=O)COc2ccccc2Cl)ccc1NC(=O)C(C)C", "inhibition": "1.32% (inactive)"}, {"compound": "CCC1CCCCN1CCCNC(=O)C1CCC(Cn2c(=O)[nH]c3ccccc3c2=O)CC1", "note": "(stereo unspecified)", "inhibition": "-4.5% (inactive)"}, {"compound": "COC(=O)CSc1ncnc2c1cnn2-c1ccc(C)cc1C", "inhibition": "2.35% (inactive)"}, {"compound": "O=C(Nc1ccc(S(=O)(=O)N2CCCCC2)cc1)c1cnccn1", "inhibition": "-3.44% (inactive)"}, {"compound": "O=C(Cc1cccc2ccccc12)Nc1ccc2oc(-c3ccccc3)nc2c1", "inhibition": "40.6% (inactive)"}, {"compound": "COc1ccc(CC(=O)NCc2nnc(SCC(=O)Nc3ncc(C)s3)n2C)cc1", "inhibition": "-4.95% (inactive)"}, {"compound": "Cc1ccc(-c2nnc(SCC(=O)N/N=C/c3cccs3)n2-c2ccc(C)cc2)cc1", "inhibition": "32% (inactive)"}, {"compound": "Cc1ccnc(NC(=O)CCC(=O)N(CC(=O)NCc2ccccc2)Cc2ccco2)c1", "inhibition": "-5.25% (inactive)"}, {"compound": "CC(=O)NC(Cc1c[nH]c2ccccc12)C(=O)O", "note": "(stereo unspecified)", "inhibition": "-12.4% (inactive)"}, {"compound": "Cc1ccc(NC(=O)OCc2cncs2)cc1", "inhibition": "-5.83% (inactive)"}, {"compound": "O=C(CCc1ccc(S(=O)(=O)NC2CCCCC2)cc1)NCc1ccccc1", "inhibition": "43.9% (inactive)"}, {"compound": "CC(C)(C)SCCNC(=O)c1cccc([N+](=O)[O-])c1", "inhibition": "45.2% (inactive)"}, {"compound": "COc1ccc(C2CC(c3cccs3)=NN2C(=O)CSc2nnc(N)s2)cc1OC", "note": "(stereo unspecified)", "inhibition": "2.75% (inactive)"}, {"compound": "COc1ccc(CCC(=O)OCC(=O)Nc2ccc(C)c(S(=O)(=O)N(C)C)c2)cc1", "inhibition": "-10.7% (inactive)"}, {"compound": "CN1CCC(=NNC(=O)CN(c2cccc(Cl)c2)S(C)(=O)=O)CC1", "inhibition": "-4.77% (inactive)"}, {"compound": "Cc1cccc(C)c1NC(=O)C1(N(C(=O)c2ccccn2)c2ccc(O)cc2)CCCCC1", "inhibition": "-0.59% (inactive)"}, {"compound": "COc1cc(OC)nc(S(C)(=O)=O)n1", "inhibition": "-0.01% (inactive)"}, {"compound": "N#Cc1ccc(CSc2nnc3ccccn23)cc1", "inhibition": "-3.72% (inactive)"}, {"compound": "CC1(C)OC(=O)C(=CNC(CO)C(=O)O)C(=O)O1", "note": "(stereo unspecified)", "inhibition": "-4.58% (inactive)"}, {"compound": "O=c1[nH]n(-c2cccc(Cl)c2)c2ncccc12", "inhibition": "-7.31% (inactive)"}, {"compound": "CC(=O)Nc1cccc(C(=O)Nc2nc(C)cs2)c1", "inhibition": "11.8% (inactive)"}, {"compound": "CCOC(=O)NNC(=O)c1ccc(Cl)cc1", "inhibition": "-5.24% (inactive)"}, {"compound": "COCCCn1c(CCC(=O)O)ccc1-c1ccc(F)cc1", "inhibition": "2.69% (inactive)"}, {"compound": "S=C(NCc1ccc(Cl)cc1)NC1CCCCC1", "inhibition": "57.3% (active)"}, {"compound": "COCCNC(=O)C(OC(=O)c1cccs1)c1ccc(F)cc1", "note": "(stereo unspecified)", "inhibition": "-3.33% (inactive)"}, {"compound": "CCCCn1c(N)c(N(CC)C(=O)/C=C/c2ccco2)c(=O)[nH]c1=O", "inhibition": "-4.32% (inactive)"}, {"compound": "Cc1ccc(NC(=O)Nc2ccc3oc(C)nc3c2)cc1", "inhibition": "2.15% (inactive)"}, {"compound": "COc1ccc(CNC(=O)CN(Cc2ccc(Cl)cc2)S(C)(=O)=O)cc1", "inhibition": "57.5% (active)"}, {"compound": "N/C(=N\\OC(=O)Cc1ccc([N+](=O)[O-])cc1)c1ccccn1", "inhibition": "98.7% (active)"}, {"compound": "COc1ccc(CNC(=O)C2CCN(S(C)(=O)=O)CC2)cc1", "inhibition": "7.6% (inactive)"}, {"compound": "Cc1csc(NC(=S)Nc2cccc(Cl)c2)n1", "inhibition": "9.23% (inactive)"}, {"compound": "O=C(Nc1ccccc1C(=O)N1CCOCC1)c1ccc(CSc2ccccc2)cc1", "inhibition": "15.2% (inactive)"}, {"compound": "Cc1cc(NC(=O)/C=C/C(=O)N(c2ccccc2C)C(C(=O)NC2CCCC2)c2ccc(F)cc2)no1", "note": "(stereo unspecified)", "inhibition": "71.3% (active)"}, {"compound": "CCNC(=O)COC(=O)CCNC(=O)c1cccc(C)c1", "inhibition": "-5.94% (inactive)"}, {"compound": "Cc1nn(CC2CC2)c(=O)n1N(C)c1ncc(C(F)(F)F)cc1Cl", "inhibition": "74.1% (active)"}, {"compound": "CC(=O)C1=C(C)NC(C)=C(C(C)=O)C1c1cn(-c2ccccc2)nc1-c1cccs1", "inhibition": "79.7% (active)"}, {"compound": "COc1ccc(NC(=O)C(C)SCc2ccccc2)cc1", "note": "(stereo unspecified)", "inhibition": "-8.12% (inactive)"}, {"compound": "COC(=O)CSc1nc(C2CC2)nc2ccccc12", "inhibition": "-7.75% (inactive)"}, {"compound": "CC(=O)C1=C(O)C(=O)N(c2cccnc2)C1c1ccc([N+](=O)[O-])cc1", "note": "(stereo unspecified)", "inhibition": "-4.89% (inactive)"}, {"compound": "Cc1nn(CC(=O)Nc2nc3ccccc3s2)c(C)c1[N+](=O)[O-]", "inhibition": "50.5% (active)"}, {"compound": "CNC(=O)NC(=O)C(C)N1CCN(C/C=C/c2ccccc2)CC1", "note": "(stereo unspecified)", "inhibition": "9.45% (inactive)"}, {"compound": "Cc1ccc(NC(=O)c2ccccn2)cc1S(=O)(=O)N1CCOCC1", "inhibition": "-1.09% (inactive)"}, {"compound": "CCc1nc(C)cn1S(=O)(=O)c1cc([N+](=O)[O-])ccc1Cl", "inhibition": "89.9% (active)"}, {"compound": "CSCc1ccc(C(=O)Nc2cc(C)cc(C)c2)cc1", "inhibition": "-3.2% (inactive)"}, {"compound": "Cc1ccc(OCC(=O)Nc2ccc(S(=O)(=O)Nc3ccccn3)cc2)cc1", "inhibition": "-4.12% (inactive)"}, {"compound": "CCN(CC(=O)NC1CCS(=O)(=O)C1)S(=O)(=O)c1ccccc1", "note": "(stereo unspecified)", "inhibition": "47.9% (inactive)"}, {"compound": "CC1CCN(S(=O)(=O)c2ccc(S(=O)(=O)NCc3cccnc3)cc2)CC1", "inhibition": "-2.4% (inactive)"}, {"compound": "O=C(CSc1ccc(-c2ccccc2)nn1)NCC1CCCO1", "note": "(stereo unspecified)", "inhibition": "-4.19% (inactive)"}, {"compound": "Cc1ccccc1NC(=O)CNc1ccccc1N1CCCCC1", "inhibition": "21.9% (inactive)"}, {"compound": "S=C1SCN(CCN2CCOCC2)CN1Cc1ccccc1", "inhibition": "86.7% (active)"}, {"compound": "Nc1ncnc(Nc2cccc(Cl)c2Cl)n1", "inhibition": "-0.16% (inactive)"}]}]}
